{"source": "paper PMC7819943", "about": "“Rice protein-binding microarrays: a tool to detect cis-acting elements near promoter regions in rice”", "note": "Whole data set: some 68,000 sequences, median “fluorescence intensity (a.u.)” near 9,100, cut for the highest 2% near 16,000. The list comes from a sample in which the highest values are over-represented; it also holds similar and randomly drawn sequences.", "data": [{"molecular_target": "OsWRKY34 (Oryza sativa, UniProt Q0JBA9 1-250)", "sequence (Q0JBA9 entry or part of it)": "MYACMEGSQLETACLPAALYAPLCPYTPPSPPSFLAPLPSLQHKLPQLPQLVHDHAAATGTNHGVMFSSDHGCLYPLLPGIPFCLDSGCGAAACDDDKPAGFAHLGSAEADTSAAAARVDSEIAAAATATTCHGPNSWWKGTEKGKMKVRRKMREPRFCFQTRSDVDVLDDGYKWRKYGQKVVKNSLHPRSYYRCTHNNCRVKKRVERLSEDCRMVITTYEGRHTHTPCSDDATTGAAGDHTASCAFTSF", "test": "protein-binding microarray (RPBM); PBS, 2% BSA, 51.3 ng/ul salmon testes DNA, 50 uM zinc acetate, 200 nM TF, 25 C, 1 h; high values mean tight binding", "conditions": "protein: recombinant; tags: N-terminal polyhistidine and DsRed monomer fusion (pET32a); label: CyDye5-dUTP incorporated in the synthesized complementary strand; 3' TTTTT single-stranded linker to array surface; dsDNA, one strand shown", "in_short": "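For the binding signal, per-feature fluorescence intensity was read in arbitrary units on an Axon 4000B scanner. Before scanning, a 2% BSA-blocked custom Agilent array made double-stranded with Cy5-dUTP was washed after 1 h at 25 °C with 200 nM protein and 50 µM zinc acetate. The proteins were Ni–NTA-purified transcription factors with N-terminal polyhistidine and DsRed fusions, expressed in E. coli BL21-CodonPlus.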", "values": [{"sequence": "CGGCCCAAGCTTCATTGACAAATTGTCTTGAATTTGTACACGGAGTCACCTAGTGCAG", "binding signal": "8510 fluorescence intensity (a.u.)"}, {"sequence": "CTCTCCTCCTCCGTTCCTGACTCCACCACTCACATTCATTCGGAGTCACCTAGTGCAG", "binding signal": "13200 fluorescence intensity (a.u.)"}, {"sequence": "AAGAGACTTCTATATCTCTATATCCTTCTTATTTGCGTCCCGGAGTCACCTAGTGCAG", "binding signal": "8080 fluorescence intensity (a.u.)"}, {"sequence": "GTATGGTTGGTTGGTTGGTTTGTTGGGTTTCTCCCCGGCCCGGAGTCACCTAGTGCAG", "binding signal": "33300 fluorescence intensity (a.u.)"}, {"sequence": "GGAGGAGTACGACGGGGTGGGAGCGGCGGTGGGTGGGATGCGGAGTCACCTAGTGCAG", "binding signal": "11500 fluorescence intensity (a.u.)"}, {"sequence": "CCACAGTTAATTCCACACATACATGCACGCGTCTATATATCGGAGTCACCTAGTGCAG", "binding signal": "11200 fluorescence intensity (a.u.)"}, {"sequence": "TCTTAGACGGTCCTGACTCGAGGCCCATATATATGCTGGGCGGAGTCACCTAGTGCAG", "binding signal": "19900 fluorescence intensity (a.u.)"}, {"sequence": "GATAGGGTTAGCAGGGTGGGAAAATATATTTATTATAGTTCGGAGTCACCTAGTGCAG", "binding signal": "18700 fluorescence intensity (a.u.)"}, {"sequence": "CTCTTATAACCACTTCTTTTTAAATCATTTGTTTATATGTCGGAGTCACCTAGTGCAG", "binding signal": "10200 fluorescence intensity (a.u.)"}, {"sequence": "GCCGTCCGCCGTGAGCCGGTGCTGTCCACGACGTCGTCTTCGGAGTCACCTAGTGCAG", "binding signal": "9640 fluorescence intensity (a.u.)"}, {"sequence": "CGCATCTCGTTTTCTCTTTATTTGTTTCTTCTTTCGCTTTCGGAGTCACCTAGTGCAG", "binding signal": "13800 fluorescence intensity (a.u.)"}, {"sequence": "TCACCCTTCACCTGCATGATCCTCTCTTTTTCAATCCCTCCGGAGTCACCTAGTGCAG", "binding signal": "9340 fluorescence intensity (a.u.)"}, {"sequence": "TAGCTCGGATTCTGCCCCTAATCCCGCCGTCCGCCTCCGCCGGAGTCACCTAGTGCAG", "binding signal": "8490 fluorescence intensity (a.u.)"}, {"sequence": "CGTTGACTTTTTAAAATATATTTGACCGTTCGTCTTATTCCGGAGTCACCTAGTGCAG", "binding signal": "24100 fluorescence intensity (a.u.)"}, {"sequence": "CTGTATTATGGTGCTTTCACATTTTTTTTCTAGTCTGCCACGGAGTCACCTAGTGCAG", "binding signal": "8370 fluorescence intensity (a.u.)"}, {"sequence": "TTTCTCATATGTTTGACCATTCGTCTTATTAAAAAAATTTCGGAGTCACCTAGTGCAG", "binding signal": "8930 fluorescence intensity (a.u.)"}, {"sequence": "CGACTTTGTTTTACCATTGTTTTTTTTGTCTTGTTTTAGTCGGAGTCACCTAGTGCAG", "binding signal": "10600 fluorescence intensity (a.u.)"}, {"sequence": "CATTTGTGGTTTGTACATATTTATATAAGTTATTATAAATCGGAGTCACCTAGTGCAG", "binding signal": "9060 fluorescence intensity (a.u.)"}, {"sequence": "GACGCCGTTAACTTTTTCTCACATGTTTAACCATTCGTCTCGGAGTCACCTAGTGCAG", "binding signal": "12700 fluorescence intensity (a.u.)"}, {"sequence": "AATTCCGGTGGTTCACCGCCGGTGAGGGTTGGAGGAGGGGCGGAGTCACCTAGTGCAG", "binding signal": "8160 fluorescence intensity (a.u.)"}, {"sequence": "AACGGTCAAATATGTGCTAAAAAGTCAACGGTGTCAAATACGGAGTCACCTAGTGCAG", "binding signal": "11300 fluorescence intensity (a.u.)"}, {"sequence": "AAAATTCTTGGTCTTCTTGGTCTCGGTTAGTTCGGTTCGACGGAGTCACCTAGTGCAG", "binding signal": "8110 fluorescence intensity (a.u.)"}, {"sequence": "GAAATGTGGGAGGGGTTTTCTTACAAATGTTATATAGACACGGAGTCACCTAGTGCAG", "binding signal": "13900 fluorescence intensity (a.u.)"}, {"sequence": "AATCTACACTAATTCTTCTGGTCTACACATTAAGTTATGACGGAGTCACCTAGTGCAG", "binding signal": "8670 fluorescence intensity (a.u.)"}, {"sequence": "ACACAGCCACACACCAACATGCCCTTCAGGTCTTCACACTCGGAGTCACCTAGTGCAG", "binding signal": "9550 fluorescence intensity (a.u.)"}, {"sequence": "CTTTTTCCTTGCAATCGTGATTCTTTTTTTTTTCCCTTTTCGGAGTCACCTAGTGCAG", "binding signal": "17400 fluorescence intensity (a.u.)"}, {"sequence": "GCCTGCTGTTCCTTTTAGTTTCTCCAAGCTCCTGCCAACACGGAGTCACCTAGTGCAG", "binding signal": "8320 fluorescence intensity (a.u.)"}, {"sequence": "TCAGTGTCGGCCGCGATGTCTTTGCAGCTTTGCTGGTTTTCGGAGTCACCTAGTGCAG", "binding signal": "8090 fluorescence intensity (a.u.)"}, {"sequence": "TCATAATGCATCAATCTATTACTTTAGCTATCTATTTATACGGAGTCACCTAGTGCAG", "binding signal": "9530 fluorescence intensity (a.u.)"}, {"sequence": "CGATTGCCATTGTTCGTGTGTTTTTTCTTGTCTCTTTCCGCGGAGTCACCTAGTGCAG", "binding signal": "11000 fluorescence intensity (a.u.)"}, {"sequence": "TGTTTGACACCATTGACTTTTTAGTATGTGTTTGACCATTCGGAGTCACCTAGTGCAG", "binding signal": "13200 fluorescence intensity (a.u.)"}, {"sequence": "CGGGGTGGGAGCAGGGGTCGCGCGGCGGGGTGCGGCCATGCGGAGTCACCTAGTGCAG", "binding signal": "10100 fluorescence intensity (a.u.)"}, {"sequence": "TTACCTCGCGTACCCTCGCACCCGTCTCCCGCAGACAGATCGGAGTCACCTAGTGCAG", "binding signal": "8480 fluorescence intensity (a.u.)"}, {"sequence": "CGCGCCGGGTGGCGTTGGTGTTGGCGCCGGGGAGGGTCAGCGGAGTCACCTAGTGCAG", "binding signal": "9140 fluorescence intensity (a.u.)"}, {"sequence": "GGGGCGCCGGGAAGGAGGGCGCTGTGTGGGAGGGAGGGAGCGGAGTCACCTAGTGCAG", "binding signal": "17100 fluorescence intensity (a.u.)"}, {"sequence": "GCAACGGGGAGGTGGGCGGAGGTGCGGCGCGGCGGCGGGCCGGAGTCACCTAGTGCAG", "binding signal": "10300 fluorescence intensity (a.u.)"}, {"sequence": "GCGGCGAAGCAGGGAGGAGGGAGGAGGAGGGGCGGCGGTGCGGAGTCACCTAGTGCAG", "binding signal": "12100 fluorescence intensity (a.u.)"}, {"sequence": "ATAGTCATTTATTTTGTGCTCTCGTATTTTTTTTCTGTTTCGGAGTCACCTAGTGCAG", "binding signal": "9540 fluorescence intensity (a.u.)"}, {"sequence": "CAATCACATCCGCGCGCATTTGGCCTGCGCCTTCAAATTTCGGAGTCACCTAGTGCAG", "binding signal": "12700 fluorescence intensity (a.u.)"}, {"sequence": "TCCATCATCGTCGTCTCTGTGTGTGTCTGTGTGTGTGTGTCGGAGTCACCTAGTGCAG", "binding signal": "17900 fluorescence intensity (a.u.)"}, {"sequence": "ATCCATCACATCACGAAACCACTTCATGTACTCTTAACATCGGAGTCACCTAGTGCAG", "binding signal": "8080 fluorescence intensity (a.u.)"}, {"sequence": "TCTTAAGCGTGTTCATGGGTCTTGTTATGCTCAAGTCAAACGGAGTCACCTAGTGCAG", "binding signal": "8950 fluorescence intensity (a.u.)"}]}]}
